Laboratory results from ChEMBL document CHEMBL1157539, “Thousands of chemical starting points for antimalarial lead identification” (Nature, 2010).
“And” between values parts separate entries of the source, which are not always exact repeats. Identical values can stand only once.

Legend:
Format in all cases: functional
[1] = test system: Plasmodium falciparum; assay: GSK_TCMDC: Inhibition of Plasmodium falciparum 3D7 in whole red blood cells, using parasite LDH activity as an index of growth. Test compounds present at 2uM
[2] = test system: Plasmodium falciparum; assay: GSK_TCMDC: Inhibition of Plasmodium falciparum Dd2 in whole red blood cells, using parasite LDH activity as an index of growth. Test compounds present at 2uM
[3] = test system: HepG2; assay: GSK_TCMDC: Percent inhibition of human HepG2 cell line. Test compounds present at 10uM.

COc1ccc(CNC2CCN(C)CC2)cc1-c1ccc(OC)c(S(=O)(=O)NCc2ccccc2)c1.O=C(O)C(F)(F)F
Inhibition [1]: 99% | Inhibition [2]: 95% | Inhibition [3]: 10%

COc1ccc(NC(=O)c2cc(NC(=O)C3(N)CC3)c(=O)n(Cc3ccc(C(N)=O)cc3)c2)cc1.O=C(O)C(F)(F)F
Inhibition [1]: 95% | Inhibition [2]: 72% | Inhibition [3]: 21%

O=C(NC1CCC(N2CCC(c3nc4ccccc4s3)CC2)CC1)c1cc2ccccc2[nH]1 (centres undefined)
Inhibition [1]: 94% | Inhibition [2]: 37% | Inhibition [3]: 23%

CC(=O)Nc1nc(C(=O)Nc2ccc(-c3cccc(-c4nc5ccccc5[nH]4)c3)cc2)cs1
Inhibition [1]: 99% | Inhibition [2]: 83% | Inhibition [3]: 68%

COc1ccc(C(=O)CCC(=O)N(Cc2ccc(-c3ccc(CNCCc4ccc(S(C)(=O)=O)cc4)cn3)cc2)Cc2ccc3c(c2)OCO3)cc1F.O=C(O)C(F)(F)F
Inhibition [1]: 95% | Inhibition [2]: 41% | Inhibition [3]: 13%

CN1CCC(C(=O)Nc2cccc(-c3ccc(-c4nc5cc(C(F)(F)F)ccc5[nH]4)s3)c2)CC1
Inhibition [1]: 100% | Inhibition [2]: 95% | Inhibition [3]: 29%

Cc1cc(NC2CCN(CC3CCCCC3)CC2)nc(Nc2ccccc2Cl)n1
Inhibition [1]: 100% | Inhibition [2]: 31% | Inhibition [3]: 28%

CCCCc1cc(NCc2ccncc2)nc(Nc2ccccc2)n1
Inhibition [1]: 96% | Inhibition [2]: 4% | Inhibition [3]: 0%

COc1cc(CNC[C@@H](O)[C@H](Cc2ccccc2)NC(=O)c2cc(C3CCCC3)cc(N3CCCC3=O)c2)cc(OC)c1.Cl
Inhibition [1]: 97% | Inhibition [2]: 76% | Inhibition [3]: 16%

CCOc1cc(C(=O)Nc2ccc3nc(N4CCN(C)CC4)cc(C)c3c2)cc(OCC)c1OCC
Inhibition [1]: 97% | Inhibition [2]: 50% | Inhibition [3]: 14%

COc1ccccc1Nc1nc(NC2CCN(C)CC2)cc(-c2cccc(C(F)(F)F)c2)n1.O=C(O)C(F)(F)F
Inhibition [1]: 95% | Inhibition [2]: 71% | Inhibition [3]: 100%

Clc1ccc2c(NCc3ccccn3)ccnc2c1
Inhibition [1]: 99% | Inhibition [2]: 99% | Inhibition [3]: 0%

COC(=O)C1(NC(=O)c2ccc(-n3nc(C)c(-c4ccccc4)c3N)cc2)CCCC1
Inhibition [1]: 96% | Inhibition [2]: 81% | Inhibition [3]: 9%

COc1cc2nc(-c3ccccc3)nc(N3CCN(CC(=O)N4CCCC4)CC3)c2cc1OC
Inhibition [1]: 84% | Inhibition [2]: 70% | Inhibition [3]: 7%

O=[N+]([O-])c1ccc2nc(Nc3cccc(C(F)(F)F)c3)c(Nc3cccc(C(F)(F)F)c3)nc2c1
Inhibition [1]: 100% | Inhibition [2]: 99% | Inhibition [3]: 0%

CCNc1cc(C(=O)N[C@@H](Cc2ccccc2)[C@H](O)CNC23CCC(CC2)C3)cc(N2CCCCS2(=O)=O)c1.Cl
Inhibition [1]: 97% | Inhibition [2]: 99% | Inhibition [3]: 22%

CNc1ccc(CNCc2ccc(-c3ccc(-c4nc5cc(C(F)(F)F)ccc5[nH]4)s3)cc2)cc1.O=C(O)C(F)(F)F
Inhibition [1]: 100% | Inhibition [2]: 97% | Inhibition [3]: 44%

COc1ccccc1Nc1nc(C)cc(NCc2ccc(-n3ccnc3)cc2)n1
Inhibition [1]: 90% | Inhibition [2]: 10% | Inhibition [3]: 5%

O=C(/C=C/c1ccc(Cl)c(Cl)c1)NC1CCC(CN2CCC(c3coc4ccccc34)CC2)CC1 (centres undefined)
Inhibition [1]: 100% | Inhibition [2]: 41% | Inhibition [3]: 40%

Cc1cc(=NN=Cc2cccc(F)c2)c2ccc(F)cc2[nH]1
Inhibition [1]: 100% | Inhibition [2]: 99% | Inhibition [3]: 2%

O=C(Nc1ccc2[nH]c(-c3ccccc3)nc2c1)c1cc(-c2ccc3c(c2)OCCO3)n[nH]1.O=C(O)C(F)(F)F
Inhibition [1]: 100% | Inhibition [2]: 75% | Inhibition [3]: 58%

COc1ccc(C2CC(c3ccccc3O)=NN2C(=O)c2ccco2)cc1OC (centres undefined)
Inhibition [1]: 96% | Inhibition [2]: 68% | Inhibition [3]: 11%

O=C(Nc1ccc(Cn2ncc(N3CCCNCC3)c(Cl)c2=O)cc1)Nc1cc(F)cc(C(F)(F)F)c1.O=C(O)C(F)(F)F
Inhibition [1]: 100% | Inhibition [2]: 44% | Inhibition [3]: 35%

Cl.Oc1ccc2[nH]c(-c3cccs3)nc2c1CN1CCC(O)(c2ccccc2)CC1
Inhibition [1]: 93% | Inhibition [2]: 69% | Inhibition [3]: 10%

Br.CC=CCON1C(=N)NC(=N)NC1(C)C
Inhibition [1]: 94% | Inhibition [2]: 1% | Inhibition [3]: 57%

O=C(CN1CCN(S(=O)(=O)C=Cc2ccccc2)CC1)Nc1cc(C(F)(F)F)ccc1Cl
Inhibition [1]: 96% | Inhibition [2]: 63% | Inhibition [3]: 23%

COc1ccc(CNC2CCN(C)CC2)cc1-c1ccc(S(=O)(=O)NCCc2ccccn2)c(F)c1.O=C(O)C(F)(F)F
Inhibition [1]: 100% | Inhibition [2]: 55% | Inhibition [3]: 3%

Cc1c(CC(=O)N(C)C2CCN(CCCCCNC(=O)/C=C/c3ccc(Cl)c(Cl)c3)CC2)sc2ccc(Cl)cc12
Inhibition [1]: 95% | Inhibition [2]: 9% | Inhibition [3]: 93%

O=C(Nc1ccc(Cl)c(C(F)(F)F)c1)c1ccc(C(=O)Nc2ccc(Cl)c(C(F)(F)F)c2)cc1
Inhibition [1]: 88% | Inhibition [2]: 27% | Inhibition [3]: 9%

Cl.N=c1c2c(n(Cc3cccc(Cl)c3)c3c1CCC3)CCCC2
Inhibition [1]: 97% | Inhibition [2]: 86% | Inhibition [3]: 0%

CC1(C)N=C(NC(=O)c2ccc([N+](=O)[O-])cc2)N=C(N)N1OCc1ccc2ccccc2c1
Inhibition [1]: 95% | Inhibition [2]: 78% | Inhibition [3]: 64%

CN1CCC(Oc2cc(CN3CC[C@H](NC(=O)c4ccc(Cl)c(Cl)c4)C3)ccc2I)C1.O=C(O)C(F)(F)F (some centres undefined)
Inhibition [1]: 97% | Inhibition [2]: 24% | Inhibition [3]: 68%

Br.NC1=NC2(CCCCC2)N(OCCCCCCC2CCCCC2)C(N)=N1
Inhibition [1]: 97% | Inhibition [2]: 49% | Inhibition [3]: 77%

COc1ccc2ncc(F)c(CCN3CC(O)C(CNCc4nc5c(cc4Cl)OCC(=O)N5)C3)c2n1.Cl (centres undefined)
Inhibition [1]: 93% and 90% | Inhibition [2]: 23% and 15% and 30% | Inhibition [3]: 12% and 13% and 5%

O=[N+]([O-])c1ccc(Nc2nc(N/N=C/c3cccc(O)c3)nc(N3CCCC3)n2)cc1
Inhibition [1]: 88% | Inhibition [2]: 9% | Inhibition [3]: 0%

Cc1cccc2nc(-c3cccc(-c4cccc(NC(=O)Nc5ccc(Cl)cc5)c4)c3)[nH]c12
Inhibition [1]: 100% | Inhibition [2]: 94% | Inhibition [3]: 23%

O=C(/C=C/c1ccc(Cl)c(Cl)c1)NCCCCN1CCCN(C(=O)Nc2ccc(C(F)(F)F)cc2)CC1
Inhibition [1]: 94% | Inhibition [2]: 0% | Inhibition [3]: 35%

CCOC(=O)CNC(=O)c1cc(=O)c2ccccc2o1
Inhibition [1]: 99% | Inhibition [2]: 0% | Inhibition [3]: 22%

O=C(O)C(F)(F)F.OCCN1CCN(Cc2cccc(-c3ccc(-c4nc5cc(C(F)(F)F)ccc5[nH]4)s3)c2)CC1
Inhibition [1]: 100% | Inhibition [2]: 98% | Inhibition [3]: 42%

c1ccc(-c2cc(NCc3cccc4ccccc34)c3[nH]ncc3n2)cc1
Inhibition [1]: 93% | Inhibition [2]: 5% | Inhibition [3]: 7%

COc1ccc(NC(=O)Nc2cccc(-c3ccncc3)c2)cc1N1CCN(C)CC1
Inhibition [1]: 98% | Inhibition [2]: 57% | Inhibition [3]: 9%

Cn1cnc(CCNC(=O)c2cccc(-c3ccc(-c4nc5cc(F)ccc5[nH]4)cc3)c2)c1
Inhibition [1]: 88% | Inhibition [2]: 5% | Inhibition [3]: 26%

CC1=NN(c2ccc(C)c(C)c2)C(=O)C1=NNc1cccc(-c2cccc(NC(=O)OC(C)(C)C)c2)c1O
Inhibition [1]: 94% | Inhibition [2]: 21% | Inhibition [3]: 39%

Cc1ccc2oc3cc(-c4nnn[nH]4)ccc3c(=O)c2c1
Inhibition [1]: 97% | Inhibition [2]: 96% | Inhibition [3]: 2%

Cc1cc(OCCCN2CCC(NS(=O)(=O)c3ccc(Cl)c(Cl)c3)CC2)c2ccccc2n1
Inhibition [1]: 96% | Inhibition [2]: 35% | Inhibition [3]: 11%

COc1ccc(CCNCCCCCCNCCc2ccc(Cl)c3ccccc23)cc1OC.Cl
Inhibition [1]: 100% | Inhibition [2]: 28% | Inhibition [3]: 100%

O=C(/C=C/c1ccc(Cl)c(Cl)c1)NCCCCCN1CCC(NC(=O)Nc2ccc(F)c(Cl)c2)CC1
Inhibition [1]: 100% | Inhibition [2]: 11% | Inhibition [3]: 98%

CCn1c(Cc2ccccc2)nnc1Sc1ccc([N+](=O)[O-])c(C#N)c1
Inhibition [1]: 93% | Inhibition [2]: 72% | Inhibition [3]: 8%

CC(C)(C)c1ccc(CNC(=O)COc2ccc(-c3nnc(-c4cccc([N+](=O)[O-])c4)o3)cc2[N+](=O)[O-])cc1
Inhibition [1]: 93% | Inhibition [2]: 25% | Inhibition [3]: 10%

CCCCc1ccc(NC(=O)Nc2cccc(CCNCc3ccccc3)c2)cc1.O=C(O)C(F)(F)F
Inhibition [1]: 94% | Inhibition [2]: 13% | Inhibition [3]: 3%

O=C(NCC1CCN(CC2CCCCC2)C1)c1cc(-c2cccc(Cl)c2)cs1.O=C(O)C(F)(F)F (centres undefined)
Inhibition [1]: 85% | Inhibition [2]: 8% | Inhibition [3]: 51%

O=C(NCCCc1ccccc1)c1csc(C2CCCN(C(=O)c3ccc(O)c(-c4ccccc4)c3)C2)n1 (centres undefined)
Inhibition [1]: 97% | Inhibition [2]: 97% | Inhibition [3]: 5%

COC(=O)c1c(NC(=O)c2cccc(C(F)(F)F)c2)sc2c1CCN(Cc1ccccc1)C2.Cl
Inhibition [1]: 84% | Inhibition [2]: 61% | Inhibition [3]: 9%
